Where a name gives a salt, the structure may show the parent alone.
How the values were obtained:
Conditions in all cases: incubation time: 27 h, anaerobic, 37 °C;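 for the amine columns active = adjusted P below 0.05 in both replicates with a change the same way and a mean fold change under 0.8 or over 1.25; inactive = the rest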
[1] = test system: Clostridium sporogenes DSM 1664; test: growth (OD595) fold change vs plate DMSO controls (fold change (ratio)); higher = more growth
Procedure, shortened: (§1)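 The measure reported is growth, taken as fold change against the median of DMSO controls on the same plate. Anaerobic mGAM cultures in 96-well plates (27 h, 37 °C) were read at 595 nm, blank-subtracted, corrected for compound background using 20 µM compound solutions in water, and multiplied by a calibration factor of 5 to give OD. Any fold change above 1.5 became NA, and 2 biological replicates were averaged.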

[2] = test system: Escherichia coli IAI1; test: as above
Procedure, shortened: as §1

[3] = test system: Klebsiella aerogenes DSM 30053; test: as above
Procedure, shortened: as §1

[4] = test system: Ruminococcus gnavus DSM 108212; test: as above
Procedure, shortened: as §1

[5] = test system: Klebsiella aerogenes DSM 30053; test: fold change of Histamine concentration vs plate DMSO controls (fold change (ratio)); higher = more amine produced, active = hit call of the paper (significant change in both replicates, either direction)
Procedure, shortened: (§2)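 In 80 µL wells, cultures of four gut bacterial strains in mGAM started at OD 0.1 before a 1:1 dilution and grew anaerobically at 37 °C for 27 h. Compounds were added to 20 µM final, except sweeteners at 50 µM final. After extraction of whole cultures with cold acetonitrile/methanol plus 0.1% formic acid and centrifugation, amines were measured by LC–triple-quadrupole MS in dynamic MRM mode against external calibration curves, with within-batch drift correction. Values give fold change over DMSO controls on the same plate, averaged across 2 biological replicates.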

[6] = test system: Clostridium sporogenes DSM 1664; test: fold change of Tryptamine concentration vs plate DMSO controls (fold change (ratio)); higher = more amine produced, active = hit call of the paper (significant change in both replicates, either direction)
Procedure, shortened: as §2

[7] = test system: Ruminococcus gnavus DSM 108212; test: as above
Procedure, shortened: as §2

[8] = test system: Escherichia coli IAI1; test: fold change of Putrescine concentration vs plate DMSO controls (fold change (ratio)); higher = more amine produced, active = hit call of the paper (significant change in both replicates, either direction)
Procedure, shortened: as §2

[9] = test system: Klebsiella aerogenes DSM 30053; test: as above
Procedure, shortened: as §2

[10] = test system: Escherichia coli IAI1; test: fold change of Cadaverine concentration vs plate DMSO controls (fold change (ratio)); higher = more amine produced, active = hit call of the paper (significant change in both replicates, either direction)
Procedure, shortened: as §2

[11] = test system: Klebsiella aerogenes DSM 30053; test: as above
Procedure, shortened: as §2

[12] = test system: Ruminococcus gnavus DSM 108212; test: fold change of 2-Phenylethylamine concentration vs plate DMSO controls (fold change (ratio)); higher = more amine produced, active = hit call of the paper (significant change in both replicates, either direction)
Procedure, shortened: as §2

## CCCOc1ccc(C(=O)OCCN(CC)CC)cc1N [Proparacaine hydrochloride] (20 µM)
[1]
  growth: 1.19
[2]
  growth: 1.08
[3]
  growth: 1.14
[4]
  growth: 1.03
[5]
  fold change of Histamine concentration: 0.892 (inactive)
[6]
  fold change of Tryptamine concentration: 1.09 (inactive)
[7]
  fold change of Tryptamine concentration: 1.08 (inactive)
[8]
  fold change of Putrescine concentration: 1.13 (inactive)
[9]
  fold change of Putrescine concentration: 0.98 (inactive)
[10]
  fold change of Cadaverine concentration: 0.971 (inactive)
[11]
  fold change of Cadaverine concentration: 1.04 (inactive)
[12]
  fold change of 2-Phenylethylamine concentration: 1.14 (inactive)

## CCCCC1C(=O)N(c2ccccc2)N(c2ccccc2)C1=O [Phenylbutazone] (20 µM)
[1]
  growth: 1.03
[2]
  growth: 0.993
[3]
  growth: 1.01
[4]
  growth: 1.02
[5]
  fold change of Histamine concentration: 1.05 (inactive)
[6]
  fold change of Tryptamine concentration: 0.986 (inactive)
[7]
  fold change of Tryptamine concentration: 0.969 (inactive)
[8]
  fold change of Putrescine concentration: 0.992 (inactive)
[9]
  fold change of Putrescine concentration: 1.05 (inactive)
[10]
  fold change of Cadaverine concentration: 1.01 (inactive)
[11]
  fold change of Cadaverine concentration: 1.04 (inactive)
[12]
  fold change of 2-Phenylethylamine concentration: 0.878 (inactive)

## C=CCc1ccccc1OCC(O)CNC(C)C (stereo not drawn) [Alprenolol hydrochloride] (20 µM)
[1]
  growth: 0.992
[2]
  growth: 0.97
[3]
  growth: 0.955
[4]
  growth: 0.856
[5]
  fold change of Histamine concentration: 1.05 (inactive)
[6]
  fold change of Tryptamine concentration: 1.07 (inactive)
[7]
  fold change of Tryptamine concentration: 1.08 (inactive)
[8]
  fold change of Putrescine concentration: 0.934 (inactive)
[9]
  fold change of Putrescine concentration: 0.985 (inactive)
[10]
  fold change of Cadaverine concentration: 1.01 (inactive)
[11]
  fold change of Cadaverine concentration: 0.998 (inactive)
[12]
  fold change of 2-Phenylethylamine concentration: 0.998 (inactive)

## Cc1cc(C#N)cc(C)c1Oc1nc(Nc2ccc(C#N)cc2)nc(N)c1Br [Etravirine] (20 µM)
[1]
  growth: 1.06
[2]
  growth: 1.01
[3]
  growth: 1.13
[4]
  growth: 1.03
[5]
  fold change of Histamine concentration: 1.01 (inactive)
[6]
  fold change of Tryptamine concentration: 1.03 (inactive)
[7]
  fold change of Tryptamine concentration: 0.995 (inactive)
[8]
  fold change of Putrescine concentration: 1.03 (inactive)
[9]
  fold change of Putrescine concentration: 1 (inactive)
[10]
  fold change of Cadaverine concentration: 1.04 (inactive)
[11]
  fold change of Cadaverine concentration: 0.981 (inactive)
[12]
  fold change of 2-Phenylethylamine concentration: 1.03 (inactive)

## NS(=O)(=O)c1cc2c(cc1Cl)NC(Cc1ccccc1)NS2(=O)=O (stereo not drawn) [Benzylhydrochlorothiazide] (20 µM)
[1]
  growth: 1.04
[2]
  growth: 1.05
[3]
  growth: 0.986
[4]
  growth: 0.982
[5]
  fold change of Histamine concentration: 0.96 (inactive)
[6]
  fold change of Tryptamine concentration: 1.05 (inactive)
[7]
  fold change of Tryptamine concentration: 1.06 (inactive)
[8]
  fold change of Putrescine concentration: 1.06 (inactive)
[9]
  fold change of Putrescine concentration: 0.971 (inactive)
[10]
  fold change of Cadaverine concentration: 0.887 (inactive)
[11]
  fold change of Cadaverine concentration: 1.01 (inactive)
[12]
  fold change of 2-Phenylethylamine concentration: 1.07 (inactive)

## CCC(NC(C)C)C(O)c1ccc(O)c(O)c1 (stereo not drawn) [Isoetharine mesylate salt] (20 µM)
[1]
  growth: 1.13
[2]
  growth: 1.06
[3]
  growth: 0.99
[4]
  growth: 0.992
[5]
  fold change of Histamine concentration: 1 (inactive)
[6]
  fold change of Tryptamine concentration: 0.966 (inactive)
[7]
  fold change of Tryptamine concentration: 0.977 (inactive)
[8]
  fold change of Putrescine concentration: 1.11 (inactive)
[9]
  fold change of Putrescine concentration: 0.995 (inactive)
[10]
  fold change of Cadaverine concentration: 0.987 (inactive)
[11]
  fold change of Cadaverine concentration: 0.994 (inactive)
[12]
  fold change of 2-Phenylethylamine concentration: 0.92 (inactive)

## CC(=O)OCC(=O)[C@@]1(O)CC[C@H]2[C@@H]3CCC4=CC(=O)C=C[C@]4(C)[C@@]3(Cl)[C@@H](Cl)C[C@@]21C [Dichlorisone acetate] (20 µM)
[1]
  growth: 1.03
[2]
  growth: 1.01
[3]
  growth: 1
[4]
  growth: 0.886
[5]
  fold change of Histamine concentration: 0.984 (inactive)
[6]
  fold change of Tryptamine concentration: 1.01 (inactive)
[7]
  fold change of Tryptamine concentration: 1.01 (inactive)
[8]
  fold change of Putrescine concentration: 1.05 (inactive)
[9]
  fold change of Putrescine concentration: 1.01 (inactive)
[10]
  fold change of Cadaverine concentration: 1.04 (inactive)
[11]
  fold change of Cadaverine concentration: 1 (inactive)
[12]
  fold change of 2-Phenylethylamine concentration: 0.997 (inactive)

## CNS(=O)(=O)Cc1ccc2[nH]cc(CCN(C)C)c2c1 [Sumatriptan succinate] (20 µM)
[1]
  growth: 1.11
[2]
  growth: 0.977
[3]
  growth: 1.21
[4]
  growth: 0.976
[5]
  fold change of Histamine concentration: 0.809 (inactive)
[6]
  fold change of Tryptamine concentration: 1.05 (inactive)
[7]
  fold change of Tryptamine concentration: 1.01 (inactive)
[8]
  fold change of Putrescine concentration: 0.895 (inactive)
[9]
  fold change of Putrescine concentration: 0.992 (inactive)
[10]
  fold change of Cadaverine concentration: 1.03 (inactive)
[11]
  fold change of Cadaverine concentration: 1.03 (inactive)
[12]
  fold change of 2-Phenylethylamine concentration: 1.06 (inactive)

## CC(=O)OCC(=O)[C@@]12OC(C)(C)O[C@@H]1C[C@H]1[C@@H]3C[C@H](F)C4=CC(=O)C=C[C@]4(C)[C@@]3(F)[C@@H](O)C[C@@]12C [Fluocinonide] (20 µM)
[1]
  growth: 0.81
[2]
  growth: 0.961
[3]
  growth: 0.997
[4]
  growth: 0.976
[5]
  fold change of Histamine concentration: 1 (inactive)
[6]
  fold change of Tryptamine concentration: 1.07 (inactive)
[7]
  fold change of Tryptamine concentration: 0.936 (inactive)
[8]
  fold change of Putrescine concentration: 0.978 (inactive)
[9]
  fold change of Putrescine concentration: 1 (inactive)
[10]
  fold change of Cadaverine concentration: 0.972 (inactive)
[11]
  fold change of Cadaverine concentration: 0.988 (inactive)
[12]
  fold change of 2-Phenylethylamine concentration: 0.911 (inactive)

## NCC[C@H](O)C(=O)N[C@@H]1C[C@H](N)[C@@H](O[C@H]2O[C@H](CN)[C@@H](O)[C@H](O)[C@H]2O)[C@H](O)[C@H]1O[C@H]1O[C@H](CO)[C@@H](O)[C@H](N)[C@H]1O [Amikacin hydrate] (20 µM)
[1]
  growth: 0.793
[2]
  growth: 0.983
[3]
  growth: 0.78
[4]
  growth: 0.735
[5]
  fold change of Histamine concentration: 0.601 (active)
[6]
  fold change of Tryptamine concentration: 0.812 (inactive)
[7]
  fold change of Tryptamine concentration: 0.911 (inactive)
[8]
  fold change of Putrescine concentration: 1 (inactive)
[9]
  fold change of Putrescine concentration: 0.992 (inactive)
[10]
  fold change of Cadaverine concentration: 0.922 (inactive)
[11]
  fold change of Cadaverine concentration: 0.982 (inactive)
[12]
  fold change of 2-Phenylethylamine concentration: 0.972 (inactive)

## CN1CC(=O)N2[C@H](c3ccc4c(c3)OCO4)c3[nH]c4ccccc4c3C[C@@H]2C1=O [Tadalafil] (20 µM)
[1]
  growth: 1
[2]
  growth: 1.02
[3]
  growth: 0.993
[4]
  growth: 0.916
[5]
  fold change of Histamine concentration: 1.07 (inactive)
[6]
  fold change of Tryptamine concentration: 1.07 (inactive)
[7]
  fold change of Tryptamine concentration: 0.925 (inactive)
[8]
  fold change of Putrescine concentration: 0.957 (inactive)
[9]
  fold change of Putrescine concentration: 1.01 (inactive)
[10]
  fold change of Cadaverine concentration: 1.03 (inactive)
[11]
  fold change of Cadaverine concentration: 0.971 (inactive)
[12]
  fold change of 2-Phenylethylamine concentration: 0.911 (inactive)

## C=CCc1ccc(OC)c(OC)c1 [Methyleugenol] (20 µM)
[1]
  growth: 0.942
[2]
  growth: 1.08
[3]
  growth: 0.993
[4]
  growth: 1.06
[5]
  fold change of Histamine concentration: 0.992 (inactive)
[6]
  fold change of Tryptamine concentration: 0.986 (inactive)
[7]
  fold change of Tryptamine concentration: 1.02 (inactive)
[8]
  fold change of Putrescine concentration: 1.02 (inactive)
[9]
  fold change of Putrescine concentration: 0.921 (inactive)
[10]
  fold change of Cadaverine concentration: 0.988 (inactive)
[11]
  fold change of Cadaverine concentration: 1.15 (inactive)
[12]
  fold change of 2-Phenylethylamine concentration: 1.02 (inactive)

## C#CCN(C)Cc1ccccc1 [Pargyline hydrochloride] (20 µM)
[1]
  growth: 0.983
[2]
  growth: 0.989
[3]
  growth: 1.03
[4]
  growth: 0.999
[5]
  fold change of Histamine concentration: 0.983 (inactive)
[6]
  fold change of Tryptamine concentration: 1.01 (inactive)
[7]
  fold change of Tryptamine concentration: 1.01 (inactive)
[8]
  fold change of Putrescine concentration: 0.99 (inactive)
[9]
  fold change of Putrescine concentration: 1.01 (inactive)
[10]
  fold change of Cadaverine concentration: 1 (inactive)
[11]
  fold change of Cadaverine concentration: 1.01 (inactive)
[12]
  fold change of 2-Phenylethylamine concentration: 0.995 (inactive)

## Cn1c(=O)c2c(ncn2CC2OCCO2)n(C)c1=O [Doxofylline] (20 µM)
[1]
  growth: 1.05
[2]
  growth: 0.975
[3]
  growth: 0.973
[4]
  growth: 1.18
[5]
  fold change of Histamine concentration: 1.08 (inactive)
[6]
  fold change of Tryptamine concentration: 1.05 (inactive)
[7]
  fold change of Tryptamine concentration: 1.06 (inactive)
[8]
  fold change of Putrescine concentration: 0.999 (inactive)
[9]
  fold change of Putrescine concentration: 1.01 (inactive)
[10]
  fold change of Cadaverine concentration: 1 (inactive)
[11]
  fold change of Cadaverine concentration: 0.993 (inactive)
[12]
  fold change of 2-Phenylethylamine concentration: 1.1 (inactive)

Reference: the supplement of paper PMC12494721
